The record followed here is PubChem BioAssay (Tox21).

Values without a mark were called inactive. Results filed as inconclusive are left out. Calls of active or inactive are those of the source. Unless noted, calls follow the shape of the dose curve; as a rule, active = well fitted curve in the direction sought with a large enough effect in the repeat runs; inconclusive = weak or mixed curves; inactive = no such curve, though single readings can be large; an effect the other way counts as inactive or inconclusive.

The target in assay [1] is Luciferin 4-monooxygenase (Photinus pyralis) (UniProt P08659). Briefly: qHTS assay to identify small molecule inhibitors of firefly luciferase (AID 1224835). Also: nearly all actives have a fitted effect of over 25% in size. Also: potency is read from the fitted curve at half-maximal effect. The essentials:
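Inhibition of purified Photinus luciferase is measured by luminescence. Substrate levels (D-luciferin, ATP) sit at their KM values. Each compound is tested in a concentration series.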
For orientation: Quantitative high-throughput screening tests each substance at several concentrations.

The nature of assay [2]: qHTS assay to identify small molecule agonists of the constitutive androstane receptor (CAR) signaling pathway - cell viability counter screen (AID 1224836). Also: nearly all actives have a fitted effect of over 45% in size. The essentials: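 23 h treatment, 37 C, 5% CO2. Cell line: HepG2 stably expressing hCAR with a CYP2B6-2.2kb construct. Co-treatment: PK11195, 0.75 uM final. Read-out: CellTiter-Fluor fluorescence intensity.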
Assay [3] in a line: qHTS assay to identify small molecule antagonists of the constitutive androstane receptor (CAR) signaling pathway - cell viability counter screen (AID 1224837). Also: nearly all actives have a fitted effect of over 45% in size. In outline: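 Counter screen run in HepG2-CYP2B6-hCAR cells: 4 hr settle, compound titration (15 concentrations) with 50 nM CITCO, 23 hr at 37 C/5% CO2, CellTiter-Fluor fluorescence.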
Assay [4] addresses Nuclear receptor subfamily 1 group I member 3 (Homo sapiens) (UniProt Q14994). Briefly: qHTS assay to identify small molecule antagonists of the constitutive androstane receptor (CAR) signaling pathway (AID 1224838).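 Also: HepG2 cells stably expressing hCAR with CYP2B6 luciferase reporter stimulated by CITCO; nearly all actives have a fitted effect of over 40% in size.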 The essentials:
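Cell line: HepG2 double-stable for hCAR and CYP2B6-2.2kb reporter. Agonist: CITCO, 50 nM final. Compounds: 15 concentrations, 24 h, 37 C. Detection: ONE-Glo luminescence.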

A short description of assay [5]: qHTS assay to identify small molecule antagonists of the estrogen related receptor signaling pathway with the pleiotropic PPARgamma coactivator (PGC) from Tox21 10K library - cell viability counter screen (AID 1224840; active = well fitted cell-killing curve with a large enough effect in the repeat runs, not every such curve was filed as active; also: nearly all actives have a fitted effect of over 40% in size). In outline:
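Following seeding of 2,000 PGC/ERR cells/well and 6 hours' incubation, test compounds were delivered in DMSO. The plates then sat 17.5 hours at 37 C before a fluorogenic live-cell protease reagent (CellTiter-Fluor) was read after 30 min.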

Assay [6] can be described thus: qHTS assay to identify small molecule antagonists of the estrogen related receptor signaling pathway with the pleiotropic PPARgamma coactivator (PGC) from Tox21 10K library (AID 1224841; call rule not given here; also: actives are mostly falling curves and most rising ones were filed inactive; nearly all actives have a fitted effect of over 50% in size). The essentials: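 qHTS antagonist format: PGC/ERR cells, 2k/well, compound in DMSO by pin transfer after 6 h attachment, 18 h treatment at 37 C, One-Glo luminescence read at 30 min.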

A short description of assay [7]: qHTS assay to identify small molecule agonists of the estrogen related receptor signaling pathway with the pleiotropic PPARgamma coactivator (PGC) from Tox21 10K library (AID 1224842). Also: nearly all actives have a fitted effect of over 15% in size. The essentials:
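Luminescence from One-Glo (30 min, room temperature) measured after PGC/ERR cells had 18 h at 37 C with pinned compound (23 nL in DMSO). Cells had been seeded at 2,000 per well and pre-incubated 6 h.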

Assay [8] is described as follows: qHTS assay to identify small molecule agonists of the hypoxia (HIF-1) signaling pathway - cell viability counter screen (AID 1224844; calls by dose curve; also: nearly all actives have a fitted effect of over 50% in size). The essentials:
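Cells (HRE-bla ME-180, 2,000 per well) sat 5 hrs at 37C, got compound for 17 hrs, were read for CCF4-AM FRET, and were finally lysed with CellTiter-Glo for a 30 min room-temperature luminescence read.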

A short description of assay [9]: qHTS assay to identify small molecule agonists of H2AX (AID 1224845; active = well fitted activation curve with a large enough effect in the signal ratio in the repeat runs, not every such curve was filed as active; the % refers to the signal ratio). The essentials: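 Phospho-H2AX Ser139 measured by HTRF (ex 320 nm; em 665 and 620 nm) after 24 hr antibody incubation. Compounds, 15 concentrations, 0.76% DMSO, were applied to CHO-K1 cells for 3hr at 37C before lysis.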
Assay [10] in a line: qHTS assay to identify small molecule agonists of the hypoxia (HIF-1) signaling pathway (AID 1224846; active = well fitted activation curve with a large enough effect in the signal ratio in the repeat runs, not every such curve was filed as active; the % refers to the signal ratio). The essentials:
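A low-serum medium (0.5% dialyzed FBS) holding 2,000 HRE-bla ME-180 cells per well is preincubated for 5 hrs, dosed with compounds by pintool, and kept a further 17 hrs at 37C, 5% CO2 before CCF4-AM FRET detection of beta-lactamase.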

The nature of assay [11]: qHTS assay to identify small molecule agonists of H2AX - cell viability counter screen (AID 1224847; calls by dose curve; also: top concentration of the series differs between compounds; nearly all actives have a fitted effect of over 30% in size). The essentials: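 Compounds tested at 15 concentrations were incubated 3 hr at 37C with wild-type CHO-K1 cells; cellular ATP-based luminescence (CellTiter-Glo) indicated viability.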
Assay [12] can be described thus: qHTS assay to identify small molecule antagonists of the estrogen related receptor (ERR) signaling pathway from Tox21 library (AID 1224848). Also: nearly all actives have a fitted effect of over 50% in size. In outline: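 Reading was by luminescence 30 min after ONE-Glo addition. Before that, ERR cells at 2,000 per well had rested 6 h at 37 C/5% CO2 and then received pin-tooled compounds in DMSO for 18 h at 37 C.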
A short description of assay [13]: qHTS assay to identify small molecule agonists of the estrogen related receptor (ERR) signaling pathway from Tox21 library (AID 1224849; calls by dose curve; also: nearly all actives have a fitted effect of over 15% in size). The settings on record: ERR reporter cell line, ONE-Glo luciferase, 18 h; at 92.4 µM (top of the series) unless noted. The essentials:
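Screening used an NTP-provided ERR luciferase cell line. Compounds in DMSO were added 6 h after seeding and left 18 h at 37 C before a 30 min ONE-Glo step and luminescence reading.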

Assay [14] is described as follows: qHTS RealTime-Glo MT Cell Viability Assay in HepG2 cells - 24 hour (AID 1224867). Also: nearly all actives have a fitted effect of over 50% in size. The essentials:
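Cells + NanoLuc/prosubstrate dispensed (600 cells/well) → 5 h at 37 C/5% CO2 → compounds in DMSO transferred → 40 h incubation at 37 C, luminescence read at 0, 8, 16, 24, 32, 40 h.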

The nature of assay [15]: qHTS RealTime-Glo MT Cell Viability Assay in HEK293 cells - 32 hour (AID 1224868). In outline: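 Tox21 10K qHTS, HEK293, 600 cells/well, RealTime-Glo reagent co-dispensed with cells; 5 h preincubation, compound by pintool, 37 C, luminescence at 0–40 h.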
The nature of assay [16]: A CellTox Green Cytotoxicity Assay to monitor cytotoxicity in HEK293 cells - 0 hour (AID 1224869). Also: nearly all actives have a fitted effect of over 50% in size. In outline: (§1)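 Fluorescence intensity, read at 0, 8, 16, 24, 32 and 40 h of compound treatment, reflected dye binding to DNA of dead HEK293 cells; compounds (23 nL, DMSO) were added 5 h after plating cells with reagent.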
The nature of assay [17]: qHTS RealTime-Glo MT Cell Viability Assay in HepG2 cells - 40 hour (AID 1224870). Also: nearly all actives have a fitted effect of over 50% in size. In outline:
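Real-time viability: cells seeded at 600 per well together with NanoLuc and cell-permeant prosubstrate, compounds added after 5 h incubation. Luminescence tracked at 0, 8, 16, 24, 32 and 40 h of exposure.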

Assay [18] in a line: A CellTox Green Cytotoxicity Assay to monitor cytotoxicity in HEK293 cells - 40 hour (AID 1224871). Also: nearly all actives have a fitted effect of over 45% in size. In outline:
as §1

The target in assay [19] is Nuclear receptor subfamily 1 group I member 3 (Homo sapiens) (UniProt Q14994). Briefly: qHTS assay to identify small molecule agonists of the constitutive androstane receptor (CAR) signaling pathway (AID 1224839).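 Also: HepG2 cells stably carrying human CAR and a CYP2B6 luciferase reporter; nearly all actives have a fitted effect of over 15% in size.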 The essentials:
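Compounds tested at 15 concentrations on HepG2 cells stably harbouring hCAR and CYP2B6-2.2kb reporter constructs, co-treated with PK11195 (0.75 uM final), 24 h at 37 C; luminescent reporter signal quantified.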

In assay [20] the target is Thyrotropin receptor (Homo sapiens) (UniProt P16473). Briefly: qHTS assay to identify small molecule agonists of the thyroid stimulating hormone receptor (TSHR) signaling pathway (AID 1224843; calls by dose curve; also: nearly all actives have a fitted effect of over 45% in size). In outline: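 HEK293 cells stably bearing the thyrotropin receptor were plated at 800 cells/well and challenged with compound (30 min, RT). Accumulated cAMP was quantified via cAMP-d2 competing for cryptate-tagged antibody.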
Sequence of Thyrotropin receptor (Homo sapiens) (P16473 whole entry, looked up): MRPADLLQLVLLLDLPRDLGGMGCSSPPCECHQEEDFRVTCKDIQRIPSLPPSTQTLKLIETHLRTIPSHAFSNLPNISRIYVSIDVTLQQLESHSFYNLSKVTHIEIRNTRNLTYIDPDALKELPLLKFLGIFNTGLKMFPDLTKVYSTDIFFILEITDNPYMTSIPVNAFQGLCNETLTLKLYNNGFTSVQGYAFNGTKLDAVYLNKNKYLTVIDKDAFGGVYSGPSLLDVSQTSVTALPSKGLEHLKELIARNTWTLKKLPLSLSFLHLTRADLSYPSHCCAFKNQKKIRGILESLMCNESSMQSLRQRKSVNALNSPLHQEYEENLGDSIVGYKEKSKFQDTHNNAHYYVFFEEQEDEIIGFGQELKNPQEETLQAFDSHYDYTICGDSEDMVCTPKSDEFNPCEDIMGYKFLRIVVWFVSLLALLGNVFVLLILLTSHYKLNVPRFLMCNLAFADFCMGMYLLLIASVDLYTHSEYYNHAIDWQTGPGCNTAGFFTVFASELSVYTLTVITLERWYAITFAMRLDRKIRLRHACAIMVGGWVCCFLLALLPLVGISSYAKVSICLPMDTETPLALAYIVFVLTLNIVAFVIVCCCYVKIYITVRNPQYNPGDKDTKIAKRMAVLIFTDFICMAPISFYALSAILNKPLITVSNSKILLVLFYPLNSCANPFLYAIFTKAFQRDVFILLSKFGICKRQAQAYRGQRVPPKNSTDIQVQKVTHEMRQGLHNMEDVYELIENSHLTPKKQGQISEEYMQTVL
% is scaled to controls: 0 for no effect and ±100 for the full control effect.

Sequence of Luciferin 4-monooxygenase (Photinus pyralis) (P08659 whole entry, looked up): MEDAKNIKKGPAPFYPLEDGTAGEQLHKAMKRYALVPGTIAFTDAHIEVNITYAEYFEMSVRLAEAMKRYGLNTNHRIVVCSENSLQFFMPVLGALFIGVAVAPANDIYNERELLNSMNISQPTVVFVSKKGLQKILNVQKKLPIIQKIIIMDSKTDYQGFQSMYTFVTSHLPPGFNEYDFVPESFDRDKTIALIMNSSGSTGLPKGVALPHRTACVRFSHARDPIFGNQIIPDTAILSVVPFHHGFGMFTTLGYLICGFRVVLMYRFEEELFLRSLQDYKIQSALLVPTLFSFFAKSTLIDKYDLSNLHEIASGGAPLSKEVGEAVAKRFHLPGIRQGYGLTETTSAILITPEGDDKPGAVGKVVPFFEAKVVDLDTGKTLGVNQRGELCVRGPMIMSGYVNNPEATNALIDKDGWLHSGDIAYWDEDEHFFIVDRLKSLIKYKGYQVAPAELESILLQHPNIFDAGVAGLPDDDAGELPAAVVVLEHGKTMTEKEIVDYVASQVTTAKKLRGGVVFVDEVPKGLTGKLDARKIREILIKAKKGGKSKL
Sequence of Nuclear receptor subfamily 1 group I member 3 (Homo sapiens) (Q14994 whole entry, looked up): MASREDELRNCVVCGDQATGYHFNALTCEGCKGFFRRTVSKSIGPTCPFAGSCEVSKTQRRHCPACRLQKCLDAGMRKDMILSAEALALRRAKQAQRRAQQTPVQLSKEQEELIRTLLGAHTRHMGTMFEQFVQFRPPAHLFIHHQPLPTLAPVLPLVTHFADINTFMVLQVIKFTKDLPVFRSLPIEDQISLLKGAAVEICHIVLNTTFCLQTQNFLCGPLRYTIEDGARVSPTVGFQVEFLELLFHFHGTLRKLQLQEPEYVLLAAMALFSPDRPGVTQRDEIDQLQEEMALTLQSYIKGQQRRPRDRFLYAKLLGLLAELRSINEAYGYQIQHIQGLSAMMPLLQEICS

`CCCCN`: the Potency result in [1], in assay [2], in assay [3], in [6], in [11] and in [12] was “inactive” throughout. For the same molecule, the Potency entry in [15] and in assay [18] was “inactive” throughout. In addition, the molecule was called inactive in [4], in assay [5], in [7], in [8], in assay [9] and in assay [10]. Further, the outcome in [14], in [16] and in [17] was inactive. Moreover, the activity change, positive = activation in assay [13] was 3.11% [at 42.5 µM].
In the case of `CC(C)C[C@H](NC(=O)CNC(=O)[C@H](Cc1ccc(O)cc1)NC(=O)[C@H](CO)NC(=O)[C@H](Cc1c[nH]c2ccccc12)NC(=O)[C@H](Cc1cnc[nH]1)NC(=O)[C@@H]1CCC(=O)N1)C(=O)N[C@@H](CCCN=C(N)N)C(=O)N1CCC[C@H]1C(=O)NCC(N)=O` (stereo in doubt), the Potency result in assay [1], in assay [2], in assay [3], in assay [19], in assay [11] and in assay [15] was “inactive” throughout. The Potency result in assay [18] was “inactive”. For the same molecule, the molecule was classed as inactive in [4], in [5], in assay [8], in assay [9], in assay [10] and in assay [17].
As to `Brc1ccc(-c2ccccc2)cc1`, the Potency in assay [1] is 35.5 µM (active). Also, the Potency result in assay [2], in assay [3], in [19], in assay [20], in assay [11] and in [15] was “inactive” throughout. In addition, the Potency entry in assay [18] is “inactive”. For the same molecule, the molecule was classed as inactive in [4], in assay [5], in assay [8], in assay [10], in assay [14] and in assay [16]. The molecule was classed as inactive in assay [17].
As for `CCOC(=O)/C=C/c1ccccc1`, the Potency in [1] is 35.6 µM (active). For the same molecule, the Potency result in assay [2], in [3], in assay [19], in assay [20], in assay [11] and in [15] was “inactive” in each case. Also, in [18], the Potency entry is “inactive”. In addition, the outcome in assay [4], in assay [5], in [8], in [9], in assay [10] and in assay [14] was inactive. For the same molecule, the molecule was called inactive in assay [16].
Take `COCCc1ccc(OCC2CO2)cc1` (centres undefined): the Potency result in assay [1], in assay [2], in assay [3], in [19], in [11] and in assay [15] was “inactive” throughout. For the same molecule, the Potency entry in assay [18] was “inactive”. Also, the molecule was classed as inactive in [4], in [5], in [8], in assay [9], in assay [10] and in assay [14]. For the same molecule, the outcome in assay [16] and in assay [17] was inactive.
As for `CNS(=O)(=O)CCc1ccc2[nH]cc(C3CCN(C)CC3)c2c1`, the Potency entry in assay [1], in [2], in [3], in assay [19], in assay [20] and in assay [11] was “inactive” throughout. Further, the Potency result in [15] and in assay [18] was “inactive” each time. In addition, the molecule was classed as inactive in assay [4], in assay [5], in assay [8], in assay [9], in assay [10] and in [14]. Also, in assay [17], the molecule was called inactive.
On to `O=C(OCC1(COC(=O)c2cccnc2)CCCC(COC(=O)c2cccnc2)(COC(=O)c2cccnc2)C1O)c1cccnc1`, for which the Potency result in assay [1], in assay [2], in [3], in assay [19], in [20] and in [11] was “inactive” in each case. Moreover, the Potency result in assay [15] and in assay [18] was “inactive” throughout. The molecule was called inactive in assay [4], in assay [5], in assay [8], in assay [9], in assay [10] and in assay [14]. Also, the result in assay [16] and in assay [17] was inactive.
As for `C[C@@H](Oc1ccc(CNC(=O)c2cccnc2Oc2ccc3c(c2)OCO3)c(F)c1)C(=O)O`, the Potency result in assay [1], in assay [2], in assay [3], in assay [6], in [11] and in assay [15] was “inactive” throughout. In assay [18], the Potency entry is “inactive”. Besides, the molecule was called inactive in [4], in assay [5], in [7], in [8], in [9] and in assay [10]. Besides, the molecule was classed as inactive in assay [14], in [16] and in assay [17]. Also, the activity change, positive = activation in assay [13] was 4.43%.
